{
  "source": "PubChem BioAssay (EPA / NIEHS)",
  "note": "Records with an inconclusive call do not appear. The source made the active and inactive calls. The calls were made as follows: active = hit-call score of the fitted dose curve at least 0.9, where 1 is the maximum; inconclusive = response in the unintended direction; inactive = score below 0.9.",
  "data": [
    {"read-out": "ABC Transporter (ABCB11), ABCB11 (gene 8647)", "assay": "CLD_ABCB11_6hr: CellzDirect (CLD) Gene Expression Assay for ABC Transporter (ABCB11) at 6 hours (AID 2283675);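 also: hits raise ABCB11 mRNA level so AC50 marks induction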", "procedure": "CLD_6hr is a cell-based, multiplexed-readout assay that uses hepatocyte, a human liver primary cell, with measurements taken at 6 hours after chemical dosing in a 96-well plate.CLD_ABCB11_6hr is one of 16 assay component(s) measured or calculated from the CLD_6hr assay. It is designed to make measurements of mRNA induction, a form of inducible reporter, as detected with chemiluminescence signals by Quantitative Nuclease Protection Assay (qNPA) technology.Data from the assay component CLD_ABCB11_6hr was analyzed at the endpoint, CLD_ABCB11_6hr, in the positive analysis fitting direction relative to DMSO as the negative control and baseline of activity. Using a type of inducible reporter, gain-of-signal activity can be used to understand changes in the reporter gene as they relate to the gene ABCB11. Furthermore, this assay endpoint can be referred to as a primary readout. To generalize the intended target to other relatable targets, this assay endpoint is annotated to the transporter intended target family, where subfamily is ABC transporter.\nHuman hepatocyte cultures were treated daily for two consecutive days with fresh dosing solutions containing appropriate concentrations of the 320 ToxCast chemicals (chemical identities were blinded to CellzDirect and other ToxCast collaborators), vehicle control (0.2% DMSO), and positive control inducers as summarized in Table 1. Due to the large number of treatment groups and chemicals examined, the ToxCast chemicals were divided into two groups (spanning two independent cultures of hepatocytes from separate donor preparations (Hu778: ToxCast plates 1 and 2; Hu776: ToxCast plates 3 and 4). Each preparation of human hepatocyte cultures was treated with respective vehicle control, medium only control, set of six positive controls/reference chemicals for the five hepatic receptor pathways, and a subset of eight of the ToxCast chemicals (indoxacarb, pyrithiobac-sodium, norflurazon, cyhalofop-butyl, methomyl, thiram, acetochlor, and propiconazole). These replicate data, coupled with internal replicates designed within the blinded ToxCast chemical library, provided additional data to evaluate interindividual differences between hepatocyte preparations and their potential impact on chemical profiles.Cell morphology and integrity were evaluated using phase-contrast microscopy as an indicator of hepatocyte cell health (Tyson & Green, 1987). Cultures for each treatment group (i.e., media, vehicle [0.2% DMSO], positive control inducers [multiple concentrations], and the ToxCast chemicals [multiple concentrations]) were observed and cell morphology was assessed relative to vehicle control cultures at each harvest time point (0, 6, 24, or 48 h). […] Images were evaluated at the conclusion of the study to assess changes in cell integrity and account for the effects of chemical exposure on uncharacteristic changes in concentration-dependent gene expression profiles. The results from these determinations of apparent cytotoxicity were annotated (yes/no) alongside the corresponding qNPA data for reference.At the conclusion of each treatment period, hepatocyte cultures (96-well) were washed with 1 volume of HBSS, lysed by addition of 25 ul ArrayPlate lysis buffer (HTG, Tucson, AZ), and 70 ul/well of Denaturation Oil, denatured by incubation at 95C for 10 min, and frozen at approximately -70C until analysis by nuclease protection assay (qNPA) (Roberts et al., 2007). For qNPA analysis, cell lysates were thawed at 50C for approximately 30 min, qNPA probes were added, and samples were incubated at 95C for 10 min to begin the detection process by denaturing the target RNA, dissociating the duplexes and secondary structure hybridization. At the conclusion of the hybridization period, S1 nuclease reagent was added to each sample to digest all nonprotected nucleotides at 50C for 60-90 min. […]", "values": [
      {"compound": "COc1nc(C)nc(NC(=O)NS(=O)(=O)c2ccccc2OCCCl)n1", "outcome": "inactive"},
      {"compound": "OB(O)O", "outcome": "inactive"},
      {"compound": "CCCCCOC(=O)COc1cc(N2C(=O)C3=C(CCCC3)C2=O)c(F)cc1Cl", "outcome": "inactive"},
      {"compound": "COC(=O)c1ccccc1C(=O)O", "outcome": "inactive"},
      {"compound": "COC(=O)c1ccc(I)cc1S(=O)(=O)NC(=O)Nc1nc(C)nc(OC)n1", "outcome": "inactive"},
      {"compound": "CCSC(=O)N(CC(C)C)CC(C)C", "outcome": "inactive"},
      {"compound": "CCCCC(CC)COC(=O)c1ccccc1C(=O)O", "note": "(centres undefined)", "outcome": "inactive"},
      {"compound": "c1ccc(Nc2ccccc2)cc1", "outcome": "inactive"},
      {"compound": "CCOC(=O)NCCOc1ccc(Oc2ccccc2)cc1", "outcome": "inactive"},
      {"compound": "CCCCC(CC)CN1C(=O)C2C3C=CC(C3)C2C1=O", "note": "(centres undefined)", "outcome": "inactive"},
      {"compound": "CSC(=O)c1cccc2nnsc12", "outcome": "inactive"},
      {"compound": "COC(=O)c1ccccc1S(=O)(=O)NC(=O)Nc1nc(OC(F)F)cc(OC(F)F)n1", "outcome": "inactive"},
      {"compound": "N#CSCSc1nc2ccccc2s1", "outcome": "inactive"},
      {"compound": "CCOC(=O)C(C)Oc1ccc(Oc2nc3ccc(Cl)cc3o2)cc1", "note": "(centres undefined)", "outcome": "inactive"},
      {"compound": "CCC(O)=C1C(=O)CC(C(=O)O)CC1=O", "note": "(centres undefined)", "outcome": "inactive"},
      {"compound": "O=C(Nc1ccc([N+](=O)[O-])cc1Cl)c1cc(Cl)ccc1O", "outcome": "inactive"},
      {"compound": "CCC(C)OC(=O)N1CCCCC1CCO", "note": "(centres undefined)", "outcome": "inactive"},
      {"compound": "COc1c(Cl)ccc(Cl)c1C(=O)O", "outcome": "inactive"},
      {"compound": "CCNc1nc(N)nc(Cl)n1", "outcome": "inactive"},
      {"compound": "S=C(S)NCCNC(=S)S.[Mn+2].[S-]C([S-])=NCCN=C([S-])[S-].[Zn+2]", "outcome": "inactive"},
      {"compound": "Oc1ccc(C(c2ccc(O)cc2)C(Cl)(Cl)Cl)cc1", "outcome": "inactive"},
      {"compound": "S=C([S-])NCCNC(=S)[S-].[Mn+2]", "outcome": "inactive"},
      {"compound": "CCOC(=O)[C@H](C)Oc1ccc(Oc2nc3ccc(Cl)cc3o2)cc1", "outcome": "inactive"},
      {"compound": "CCCCOC(=O)[C@@H](C)Oc1ccc(Oc2ccc(C(F)(F)F)cn2)cc1", "outcome": "inactive"},
      {"compound": "COC(=O)c1cccc(C)c1S(=O)(=O)NC(=O)Nc1nc(OCC(F)(F)F)nc(N(C)C)n1", "outcome": "inactive"},
      {"compound": "C#CCOC(=O)[C@@H](C)Oc1ccc(Oc2ncc(Cl)cc2F)cc1", "outcome": "inactive"},
      {"compound": "CCCCOC(=O)C(C)Oc1ccc(Oc2ccc(C(F)(F)F)cn2)cc1", "note": "(centres undefined)", "outcome": "inactive"},
      {"compound": "CCCN(CCC)c1c([N+](=O)[O-])cc(C(F)(F)F)c(N)c1[N+](=O)[O-]", "outcome": "inactive"},
      {"compound": "CCN(Cc1c(F)cccc1Cl)c1c([N+](=O)[O-])cc(C(F)(F)F)cc1[N+](=O)[O-]", "outcome": "inactive"},
      {"compound": "CC1(C)C(C=C(Cl)Cl)C1C(=O)OCc1cccc(Oc2ccccc2)c1", "note": "(centres undefined)", "outcome": "inactive"},
      {"compound": "CCCOC(=O)NCCCN(C)C", "outcome": "inactive"},
      {"compound": "CCCOC(=O)c1ccc(C(=O)OCCC)nc1", "outcome": "inactive"},
      {"compound": "CC(C)(c1ccc(O)cc1)c1ccc(O)cc1", "outcome": "inactive"},
      {"compound": "CN(C)C(=O)Nc1ccc(Cl)c(Cl)c1", "outcome": "inactive"}
    ]}
  ]
}
